PubChem BioAssay AID1159580 (chemical genetic matrix, 2015)
In all, about 5,500 compounds went through this assay and about 2,000 (36%) were called active. Another 18% or so got no clear call; they are omitted. Rule as the data show it: active = normalized growth mostly below about 0.91 (no sharp cut-off); inconclusive = no clear call, values can overlap the other calls; inactive = mostly above about 0.92. The list shows a part of the results.

Test: chemical genetic growth profiling, strain panel (AID 1159580);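 also: tested at 20 µM; growth read once vehicle control cultures reached saturation at 30 °C; 1 = growth at the plate median or of vehicle wells; lower values mean less growth of the strain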
Conditions: growth OD

Measured: normalized growth

C[C@@H]1C(=O)O[C@H]2[C@H]1CC[C@@]1(C)C=CC(=O)[C@@]3(C)O[C@@]213
inactive: S. cerevisiae deletion strains, locus YKL009W, strain mrt4, active compounds read low 1.03 | S. cerevisiae deletion strains, locus YKL068W, active compounds read low 1.01 | S. cerevisiae deletion strains, locus YKL085W, strain MDH1 (second series), active compounds read low 1.01 | S. cerevisiae deletion strains, locus YKL085W, strain MDH1, active compounds read low 1.01 | S. cerevisiae deletion strains, locus YKL160W, strain elf1, active compounds read low 0.963 | S. cerevisiae deletion strains, locus YKL190W, strain CNB1, active compounds read low 1.01 | S. cerevisiae deletion strains, locus YKR001C, strain vps1, active compounds read low 1 | S. cerevisiae deletion strains, locus YKR026C, strain gcn3, active compounds read low 1.01 | S. cerevisiae deletion strains, locus YKR091W, strain srl3, active compounds read low 1 | S. cerevisiae deletion strains, locus YLL001W, strain dnm1, active compounds read low 1.02 | S. cerevisiae deletion strains, locus YLL026W, active compounds read low 1.01 | S. cerevisiae deletion strains, locus YLL041C, strain sdh2, active compounds read low 1.01 | S. cerevisiae deletion strains, locus YLR027C, strain aat2, active compounds read low 1.02 | S. cerevisiae deletion strains, locus YLR039C, strain RIC1, active compounds read low 0.994 | S. cerevisiae deletion strains, locus YLR058C, strain SHM2, active compounds read low 1.01 | S. cerevisiae deletion strains, locus YLR102C, strain apc9, active compounds read low 1.01 | S. cerevisiae deletion strains, locus YLR113W, strain HOG1, active compounds read low 1.03 | S. cerevisiae deletion strains, locus YLR221C, strain rsa3, active compounds read low 1.01 | S. cerevisiae deletion strains, locus YLR258W, strain gsy2, active compounds read low 1.03 | S. cerevisiae deletion strains, locus YLR262C, strain YPT6 (second series), active compounds read low 0.996 | S. cerevisiae deletion strains, locus YLR262C, strain YPT6, active compounds read low 0.997 | S. cerevisiae deletion strains, locus YLR268W, strain sec22, active compounds read low 1.04 | S. cerevisiae deletion strains, locus YLR320W, strain mms22, active compounds read low 1.03 | S. cerevisiae deletion strains, locus YLR330W, strain CHS5, active compounds read low 1.01 | S. cerevisiae deletion strains, locus YLR342W, strain FKS1 (second series), active compounds read low 1.01 | S. cerevisiae deletion strains, locus YLR342W, strain FKS1, active compounds read low 1.01 | S. cerevisiae deletion strains, locus YLR357W, strain rsc2, active compounds read low 1.02 | S. cerevisiae deletion strains, locus YLR370C, strain arc18, active compounds read low 1.02 | S. cerevisiae deletion strains, locus YLR371W, strain rom2, active compounds read low 1.03 | S. cerevisiae deletion strains, locus YLR384C, strain iki3, active compounds read low 1 | S. cerevisiae deletion strains, locus YLR418C, strain cdc73, active compounds read low 1.05 | S. cerevisiae deletion strains, locus YML016C, strain PPZ1, active compounds read low 1.01 | S. cerevisiae deletion strains, locus YML032C, strain rad52, active compounds read low 1.01 | S. cerevisiae deletion strains, locus YML120C, strain ndi1, active compounds read low 1.03 | S. cerevisiae deletion strains, locus YML124C, strain tub3, active compounds read low 1.02 | S. cerevisiae deletion strains, locus YMR058W, strain fet3, active compounds read low 1.03 | S. cerevisiae deletion strains, locus YMR078C, strain ctf18, active compounds read low 1.02 | S. cerevisiae deletion strains, locus YMR125W, strain sto1, active compounds read low 0.999 | S. cerevisiae deletion strains, locus YMR129W, active compounds read low 1.03 | S. cerevisiae deletion strains, locus YMR205C, strain PFK2, active compounds read low 1.02 | S. cerevisiae deletion strains, locus YMR223W, strain ubp8, active compounds read low 1.01 | S. cerevisiae deletion strains, locus YMR231W, strain pep5, active compounds read low 1.01 | S. cerevisiae deletion strains, locus YMR263W, strain SAP30, active compounds read low 1.02 | S. cerevisiae deletion strains, locus YMR307W, strain GAS1, active compounds read low 1 | S. cerevisiae deletion strains, locus YNL067W, strain RPL9B, active compounds read low 1.02 | S. cerevisiae deletion strains, locus YNL071W, strain lat1, active compounds read low 1 | S. cerevisiae deletion strains, locus YNL128W, strain TEP1, active compounds read low 1.03 | S. cerevisiae deletion strains, locus YNL153C, strain GIM3, active compounds read low 1.02 | S. cerevisiae deletion strains, locus YNL183C, strain NPR1, active compounds read low 0.974 | S. cerevisiae deletion strains, locus YNL209W, strain ssb2, active compounds read low 1.01 | S. cerevisiae deletion strains, locus YNL233W, strain BNI4, active compounds read low 1.03 | S. cerevisiae deletion strains, locus YNL248C, strain rpa49, active compounds read low 1.03 | S. cerevisiae deletion strains, locus YNL250W, strain rad50, active compounds read low 1.03 | S. cerevisiae deletion strains, locus YNL271C, strain bni1, active compounds read low 1.01 | S. cerevisiae deletion strains, locus YNL298W, strain CLA4, active compounds read low 1.01 | S. cerevisiae deletion strains, locus YNL307C, strain MCK1, active compounds read low 1.03 | S. cerevisiae deletion strains, locus YNL322C, strain KRE1 (second series), active compounds read low 1 | S. cerevisiae deletion strains, locus YNL322C, strain KRE1, active compounds read low 1.01 | S. cerevisiae deletion strains, locus YNR049C, strain mso1, active compounds read low 1.04 | S. cerevisiae deletion strains, locus YNR052C, strain pop2, active compounds read low 1.01 | S. cerevisiae deletion strains, locus YOL006C, strain TOP1, active compounds read low 1.04 | S. cerevisiae deletion strains, locus YOL012C, strain htz1 0.788 | S. cerevisiae deletion strains, locus YOL147C, strain pex11, active compounds read low 1.01 | S. cerevisiae deletion strains, locus YOR001W, strain rrp6, active compounds read low 1.05 | S. cerevisiae deletion strains, locus YOR061W, strain CKA2, active compounds read low 1.02 | S. cerevisiae deletion strains, locus YOR069W, strain VPS5, active compounds read low 1.01 | S. cerevisiae deletion strains, locus YOR070C, strain gyp1, active compounds read low 1.01 | S. cerevisiae deletion strains, locus YOR080W, strain dia2, active compounds read low 1 | S. cerevisiae deletion strains, locus YOR083W, strain WHI5, active compounds read low 1 | S. cerevisiae deletion strains, locus YOR106W, strain vam3, active compounds read low 0.999 | S. cerevisiae deletion strains, locus YOR136W, strain idh2, active compounds read low 1.02 | S. cerevisiae deletion strains, locus YOR144C, strain elg1, active compounds read low 1.02 | S. cerevisiae deletion strains, locus YOR184W, strain ser1, active compounds read low 1.03 | S. cerevisiae deletion strains, locus YOR231W, strain MKK1, active compounds read low 1.04 | S. cerevisiae deletion strains, locus YOR265W, strain rbl2, active compounds read low 1.03 | S. cerevisiae deletion strains, locus YOR270C, strain vph1, active compounds read low 1.1 | S. cerevisiae deletion strains, locus YOR290C, strain snf2, active compounds read low 1.02 | S. cerevisiae deletion strains, locus YOR316C, strain cot1, active compounds read low 1.02 | S. cerevisiae deletion strains, locus YPL051W, strain arl3, active compounds read low 1.02 | S. cerevisiae deletion strains, locus YPL055C, strain LGE1, active compounds read low 1.06 | S. cerevisiae deletion strains, locus YPL078C, strain atp4, active compounds read low 1.02 | S. cerevisiae deletion strains, locus YPL106C, strain sse1, active compounds read low 1.01 | S. cerevisiae deletion strains, locus YPL240C, strain hsp82, active compounds read low 1.01 | S. cerevisiae deletion strains, locus YPL241C, strain CIN2, active compounds read low 1 | S. cerevisiae deletion strains, locus YPL256C, strain CLN2, active compounds read low 1.03 | S. cerevisiae deletion strains, locus YPR119W, strain clb2, active compounds read low 1.01 | S. cerevisiae deletion strains, locus YPR141C, strain kar3, active compounds read low 1.02 | S. cerevisiae deletion strains, locus YPR163C, strain tif3, active compounds read low 1.02 | S. cerevisiae deletion strains, locus YPR167C, strain met16, active compounds read low 1.02 | S. cerevisiae deletion strains, strain wtn01, active compounds read low 1.03 | S. cerevisiae strains, strain wild type, active compounds read low 1.02
